Drawing on PubChem BioAssay, this text covers z-score for eleven molecules.

SMILES strings stand for the structures.

The experiment in a line: resazurin metabolic signal in HepG2 cells – cell-based, resazurin fluorescence, 24 h, PK04 Diversity Set, profiling panel (AID 1172). Note: test concentration not given here. To be noted: HepG2 viability, higher = more signal.
Consider `COC(=O)[C@H](C)NC(=O)CCC1CC(OC(=O)NCc2cccc3ccccc23)CC2(CCCC(COC(=O)NCc3ccccc3)O2)O1` (stereo partly specified), for which the z-score was 2.27.

Molecule `O=C1CCCC=C1C(O)C1CCCCC1` (stereo unspecified) gave a z-score of -0.075.

`COc1ccc(COC(=O)NN=C2C[C@@H](O)[C@@H](O)[C@@H]3[C@@H]4C(=O)N(Cc5ccccc5)C(=O)[C@@H]4CC[C@@H]23)cc1` gave a z-score of 1.13.

Regarding `CO[C@H]1COC(=O)CC=C[C@H](C)[C@H](OC)COC(=O)[C@@H](C)NC(=O)CC=C[C@@H]1C`, the z-score is 0.664.

`CC(C)CON=C1[C@H]2CCn3c(=O)n(C)c(=O)n3[C@H]2[C@H](O)[C@@H]2O[C@H]12`: the z-score was -0.423.

In the case of `CCOC(=O)CCN1C(=O)[C@H]2[C@H]3[C@H](O)[C@H](O)CC(=NOCC=C(C)CCC=C(C)C)[C@@H]3CC[C@H]2C1=O`, the z-score was found to be 0.046.

With `CC[C@@H](c1ccccc1)n1c(=O)n2n(c1=O)[C@H]1[C@H](O)[C@@H]3O[C@@H]3C(=NOCc3ccccc3)[C@H]1CC2`, the z-score is -1.67.

`CC(CCN1CCCc2nc(C)c(C)cc21)=NO[C@@H](C)c1cn([C@H](CO)Cc2ccccc2)nn1`: the z-score was -0.333.

As for `COC(=O)[C@H](C)NC(=O)CCC1CC(OC(=O)NCCc2ccc(F)cc2)CC2(CCCC(COC(=O)NCC3CCCCC3)O2)O1` (stereo partly specified), the z-score is 0.427.

Consider `CCOC(=O)[C@H](Cc1ccccc1)NC(=O)CCC1CC(OC(=O)NCc2ccc3c(c2)OCO3)CC2(CCCC(COC(=O)NCCCN3CCCC3=O)O2)O1` (stereo partly specified), for which the z-score was determined as 0.557.

`CC(CCC(=O)OC[C@H]1O[C@H](C#Cc2ccccc2)C=C[C@@H]1Oc1ccc(C)cc1)=NOC[C@@H](C)[C@H](OCc1ccccc1)C(C)C` showed a z-score of 0.38.
